Test results as given in PubChem BioAssay AID624167 (Sanford-Burnham Center for Chemical Genomics, 2012).

Assay: Peg3 promoter luciferase inhibitors, potency, dose response, cell-based, HeLa, CREF/GAPDH counter-screen panel (AID 624167)
Conditions: CREF/GAPDH counter-screens; run 2, dose range 1, at 100 µM (top of the series)

| Compound | inhibition [%] |
| --- | --- |
| CCC(c1nnnn1-c1ccc2c(c1)OCCO2)N1CCC(n2c(=O)[nH]c3ccccc32)CC1 (stereo not drawn) | 100 |
| O=C(CSC1c2ccccc2-c2ccccc21)N/N=C/c1ccccc1O | 53.7 |
| CC1=CC2/C=C(\C)CCC(O)C(O)/C=C/C(=O)C23C(=O)NC(CC(C)C)C3C1C (stereo not drawn) | 100 |
| CC(=O)OC1CC[C@]2(C#N)[C@H]3CC[C@]4(C)[C@H](C5C=CC(=O)O5)CCC4(O)C3CCC2(O)C1 (stereo partly drawn) | 83.6 |
| COc1cc2nc(CN3CC=C(c4ccccc4)CC3)[nH]c(=O)c2cc1OC | 59.5 |
| CC(=O)OC1(C)CC(C)C(=O)C(C(O)CC2CC(=O)NC(=O)C2)C1 (stereo not drawn) | 95.8 |
| COC(COC(N)=O)C1=C(N2CC2)C(=O)C(C)=C(N2CC2)C1=O (stereo not drawn) | 89 |
| C=Cc1cc(OC)c2c(c1)c(=O)oc1c2cc(OC)c2c(O)ccc(C3OC(C)C(O)C(C)(O)C3O)c21 (stereo not drawn) | 40.5 |
